In PubChem BioAssay (Tox21):
Inconclusive results are not listed. Where a call stands in place of a potency, no number is given. Activity calls are given as the source filed them. Calls come from the whole dose curve.

Experiment: qHTS assay to identify small molecule agonists of the AP-1 signaling pathway (AID 1159526)
Conditions: ME-180 (cervical carcinoma) AP-1-bla reporter, beta-lactamase FRET ratio, 5 h; series mostly up to 76.8 µM
Potency is the fitted concentration of half-maximal effect.

Structure (SMILES) | Potency
N#CCc1ccc(Cl)cc1 | inactive
Clc1ccc(Oc2ccccc2)cc1 | inactive
O=C(Cl)c1ccc(Cl)cc1 | inactive
CCOC(=O)c1ccccc1S(=O)(=O)NC(=O)Nc1nc(Cl)cc(OC)n1 | inactive
CC(=O)c1ccc(-c2ccccc2)cc1 | inactive
N#Cc1ccccc1Cl | inactive
Cc1ccc(CCl)cc1 | inactive
CN(CCCC(O)c1cccnc1)N=O (stereo not drawn) | inactive
Clc1ccc(-c2ccccc2)cc1 | inactive
COP(=O)(CCC(=O)NCO)OC | inactive
COC[C@H](C)N(C(=O)CCl)c1c(C)csc1C | inactive
CC(=[OH+])/C=C(/C)[O-].CC(=[OH+])/C=C(\C)[O-].CC(=[OH+])/C=C(\C)[O-].[Al] | inactive
CC(C)CBr | inactive
Oc1ccccc1Br | inactive
C[As+](C)(C)CC(=O)[O-] | 43.6 µM (active)
COCC(=O)N(c1c(C)cccc1C)[C@H](C)C(=O)OC | inactive
CCc1ccccc1C | inactive
Cl/C=C\CCl | inactive
Clc1ccc(-c2ccc(Cl)c(Cl)c2Cl)c(Cl)c1Cl | inactive

Structure (SMILES) | Potency
ClC1=C(Cl)[C@]2(Cl)[C@@H]3[C@@H](Cl)[C@H](Cl)C[C@@H]3[C@@]1(Cl)C2(Cl)Cl | inactive
ClCCN1CCOCC1 | inactive
C[C@@H](Oc1ccc(Cl)cc1Cl)C(=O)O | inactive
N#Cc1ccccc1N | inactive
CC(=[OH+])/C=C(/C)[O-].CC(=[OH+])/C=C(\C)[O-].CC(=[OH+])/C=C(\C)[O-].[Fe] | inactive
CCC(C)c1cc(C(C)(C)C)cc(-n2nc3ccccc3n2)c1O (stereo not drawn) | inactive
CCOP(=S)(OCC)SCCS(=O)(=O)CC | inactive
Nc1ccc([N+](=O)[O-])cc1Cl | inactive
O=[N+]([O-])c1cc(Cl)ccc1Cl | inactive
ClCc1ccccc1CCl | inactive
CCSC(C)CC1CC(=O)C(/C(CC)=N/OC/C=C/Cl)=C(O)C1 (stereo not drawn) | inactive
BrCC(Br)c1ccccc1 (stereo not drawn) | inactive
C=CC(=O)N(C)C | inactive
Cc1cc(Cl)ccc1O[C@H](C)C(=O)O | inactive
ClC1=C(Cl)[C@]2(Cl)[C@@H]3[C@@H](Cl)[C@@H](Cl)C[C@@H]3[C@@]1(Cl)C2(Cl)Cl | inactive
C=CCOC(N)=O | inactive
COP(N)(=S)OC | inactive
C=COCCCl | inactive
Cn1[nH]nnc1=S | 49 µM (active)
